Our source for the outcome and AC50 values is PubChem BioAssay (EPA / NIEHS).

The structures appear in SMILES notation. Active and inactive are the calls of the source. How the source made its calls: active means hit-call score of the fitted dose curve at least 0.9, where 1 is the maximum; inactive means score below 0.9.

Read-out in this assay: CYP2C9 (gene 1559)
In words: LTEA_HepaRG_CYP2C9: Life Technologies and Expression Analysis (LTEA) Assay for CYP2C9 using HepaRG (AID 2283484). Conditions: mRNA level, 48 h; actives raise or lower the signal. As to the method: LTEA_HepaRG is a cell based, multiplexed-readout assay that uses HepaRG, a human liver cell line, with measurements taken at 48 hours after chemical dosing on a 96-well plate.LTEA_HepaRG_CYP2C9 is one of 102 assay component(s) measured in the LTEA HepaRG cell culture assay. It is a marker of NR mediated metabolism.Data from the assay component LTEA_HepaRG_CYP2C9 was analyzed into 1 endpoint. This assay endpoint, LTEA_HepaRG_CYP2C9, was analyzed with bidirectional fitting relative to DMSO as the negative control and baseline of activity. Using a type of inducible reporter, measures of mRNA induction for gain or loss-of-signal activity can be used to understand regulation of transcription factor activity. To generalize the intended target to other relatable targets, this assay endpoint is annotated to the cyp intended target family, where the subfamily is xenobiotic metabolism.
A total of 1060 chemcials from the ToxCast library were tested in eight-point concentration-response experiments. Cell culture and cytotoxicity assays were conducted at Thermo Fisher Scientific's Custom Services facility (Madison, WI). A single lot of human HepaRG cells (Thermo Fisher Scientific, Frederick, MD) was used for the cell culture experiments. 96-well format collagen type I coated plates of human HepaRG cells were prepared using established methods. Briefly, cryopreserved HepaRG cells were thawed, plated at a density of approximately 100,000 cells/well in HepaRG Thaw, Plate, and General Purpose media (HPRG770, Thermo Fisher Scientific), and incubated for 48 hours. 0.5% DMSO was selected as vehicle control to balance the requisite need of DMSO in HepaRG cultures to maintain differentiation (for example, baseline metabolism, proportions of hepatocytes vs. cholangiocytes), while enabling further hepatic receptor pathway activation (for example, PXR and CAR) in response to chemical exposure. 48 hours after plating, the culture medium was replaced with HepaRG Serum-Free Incudtion Media. Cells were exposed to each test chemical in duplicate and maintained in CO2 incubators for another 48 hours. Chemical plates were thawed to room temperature and 200x concentrations of treatment groups were prepared. 8-point conentration-reponse curves were made with the highest exposure at 100 uM, followed by half-log dilutions, all in 0.5% DMSO. Each test plate contained variouse controls, induction positive controls (1mM phenobarbital), cytotoxicity positive controls ([…] aflatoxin B1), vehicle controls (0.5% DMSO), and total lysis controls (0.5% DMSO). Cell morphology images were taken using an Essen IncuCyte FLR automated microscope, with six 96-well plates imaged in about 24 minutes. Images were captured and exported and JPEG files. Spent culture media was transfered to black-well plates for the LDH assay, and remaining media was sorted at -80 C for later use. Cells were treated with RLT buffer and frozen until shipped for gene expression analysis. Total RNA was isolated from the cell suspension in 75 uL of Buffer RLT (Qiagen, Germantown, MD 20874) by Quintiles/Expression Analysis (Durham, NC) using a custom isolation procedure. Total RNA from each plate well was transferred to a preamplification plate. Fluidigm's 96.96 Dynamic ArrayTM (Fluidigm, Amsterdam, the Netherlands) technology was used for gene expression analyses by quantitative reverse transcription polymerase chain reaction (qRT-PCR, performed by Quintiles/Expression Analysis, Durham, NC)89. Standard TaqManTM Assays (Applied Biosystems/ThermoFisher Scientific, Foster City, CA) were used to assess the expression of 93 genes selected based on their selectivity and sensitivity to important hepatic receptors known to be modulated by environmental chemicals; importance in human hepatocyte functionality; and hepatotoxicity. […]
Take `ClC1=C(Cl)[C@]2(Cl)[C@@H]3[C@@H]4C[C@@H]([C@H]5O[C@@H]45)[C@@H]3[C@@]1(Cl)C2(Cl)Cl`: the result was inactive. For the compound `O=C(NC(=O)c1cc(F)c(F)cc1Cl)Nc1cc(F)ccc1N1CCC(C(=O)O)CC1`, the compound was called inactive. As for `O=NN(c1ccccc1)c1ccccc1`, the AC50 (usually the concentration giving half of the maximal activity seen) was 0.273 µM (active). Turning to `O=S(=O)(O)C(F)(F)C(F)(F)C(F)(F)C(F)(F)F`, the outcome was inactive. The same measure, in the same setting: then `Cc1cccc([N+](=O)[O-])c1`, with “inactive”. Still for that read-out and setting: the value for `CCOCCOC(C)=O` was “inactive”.

Regarding `NS(=O)(=O)C(F)(F)C(F)(F)C(F)(F)C(F)(F)C(F)(F)C(F)(F)C(F)(F)C(F)(F)F`, the concentration at half-maximal activity (AC50) is 12.7 µM (active). Consider `Cc1ccccc1[N+](=O)[O-]`, for which the call was inactive. On the same count and under the same terms, the value for `c1cc2ccc3cccc4ccc(c1)c2c34` was “inactive”; that for `CC1=C2C[C@H]3[C@@H](CC=C4C[C@@H](O)CC[C@@]43C)[C@@H]2CC[C@]12O[C@@H]1C[C@H](C)CN[C@H]1[C@H]2C` was “inactive”; that for `N#Cc1ccc(N(CC(N)=O)CC(F)(F)F)cc1C(F)(F)F` was “inactive”.

As for `Cc1ccc(O)c(C)c1`, the call was inactive.

Regarding `CCOP(=S)(OCC)SCSC(C)(C)C`, the compound was classed as inactive. Regarding `CCCCCCCCCC[N+](C)(C)CCCCCCCCCC`, the AC50 was 60 µM (active). Regarding `COc1ccc(O)c(C(C)(C)C)c1`, the result was inactive. On the same count and under the same terms, then `CC(C)C(=O)OCC(C)(C)C(OC(=O)C(C)C)C(C)C` (stereo not given), with “inactive”. Turning to `CO/C=C(/C(=O)OC)c1ccccc1COc1cccc(C(F)(F)F)n1`, the AC50 was 8.81 µM (active).

Turning to `CCOC(=O)C(O)(c1ccc(Cl)cc1)c1ccc(Cl)cc1`, the compound was called inactive.

With `Nc1ccc(-c2ccc(N)cc2)cc1`, the compound was classed as inactive. Take `CCCCCCCCCc1ccc(O)cc1`: the compound was called inactive. As to `Cc1cc2c3c(c1)C(c1ccccc1)=N[C@@H](NC(=O)c1ccncc1)C(=O)N3CC2`, the outcome was inactive. Same read-out and setting: then `c1ccc(-c2ccccc2)cc1`, with “inactive”; and `C=CC(=O)NCNC(=O)C=C`, with “inactive”; and `Nn1cnnc1`, with “inactive”. In the case of `O=S(=O)(O)C(F)(F)C(F)(F)C(F)(F)C(F)(F)C(F)(F)C(F)(F)F`, the AC50 is 6.28 µM (active).

As to `CCC(=O)O[C@H]1CC[C@H]2[C@@H]3CCC4=CC(=O)CC[C@]4(C)[C@H]3CC[C@]12C`, the call was inactive. Take `CN(C)c1nc(=O)n(C2CCCCC2)c(=O)n1C`: the outcome was inactive.

In the case of `ClC1=C(Cl)[C@]2(Cl)[C@@H]3[C@@H](Cl)[C@H]4O[C@H]4[C@@H]3C1(Cl)C2(Cl)Cl`, the compound was called inactive. As to `Clc1ccc(C(c2ccccc2Cl)C(Cl)(Cl)Cl)cc1` (stereo not given), the call was inactive. The same measure, in the same setting: then `CC(C)(O)C(=O)Nc1ccc([N+](=O)[O-])c(C(F)(F)F)c1`, with “inactive”. On to `CC#Cc1cc(C)nc(Nc2ccccc2)n1`, for which the AC50 is 19.8 µM (active).

As to `Oc1c(Cl)c(Cl)c(Cl)c(Cl)c1Cl`, the AC50 is 3.08 µM (active). Consider `CCCCCCCCOC(=O)c1ccccc1C(=O)OCCCCCCCC`, for which the call was inactive. On to `Cc1cc(-c2ccc(N)c(C)c2)ccc1N`, for which the result was inactive. In the case of `O=C(N[C@H]1CN2CCC1CC2)c1cc2ccoc2cn1`, the outcome was inactive. Same read-out and setting: then `Cc1cccc(C)c1N`, with “inactive”.

`O=C(O)C(F)(F)C(F)(F)C(F)(F)C(F)(F)C(F)(F)F`: the AC50 is 9.92 µM (active). `C1CC2OC2CC1C1CO1` (stereo not given): the compound was called inactive. Same read-out and setting: the value for `CCCN(CCC)N=O` was “inactive”; that for `CC(C)(c1ccccc1)c1ccc(O)cc1` was “inactive”.
